Measurements from PubChem BioAssay.

Experiment: Her2 expression decrease, cell viability multiplex – SKBR3 breast tumor cells, AlphaScreen, ATP viability, primary screen (AID 461);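 note: percent of carrier control wells set as 100% viability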
Conditions: SKBR3 Her2 protein level, 18-24 h, measured here: SKBR3 viability, ATP luminescence, at 10 µM

| SMILES | viability |
| --- | --- |
| O=C(c1ccc2nc(N3CCCCC3)sc2c1)N1CCN(c2ccccn2)CC1 | 87% |
| CC(C)CCNC(=O)Cn1c(NCCC(C)C)nc2c1c(=O)n(C)c(=O)n2C | 121% |
| CC(=O)NC(C)c1nc2ccccc2n1C(C)C (stereo not drawn) | 90% |
| NC(=O)CSc1cn(CCNC(=O)c2cccs2)c2ccccc12 | 99.5% |
| Cc1cccc(C2CC(c3ccc(Cl)cc3)Nc3nc(N)nn32)c1 (stereo not drawn) | 91% |
| CCOC(=O)CN1CC23C=CC(O2)C(C(=O)Nc2ccc(C(C)=O)cc2)C3C1=O (stereo not drawn) | 87% |
| CCCSc1nnc(N2C(=O)CC(c3ccsc3)C3=C2CCCC3=O)s1 (stereo not drawn) | 92.5% |
| O=C(CN1CCN(Cc2ccc(F)cc2Cl)C1=O)NCCCN1CCOCC1 | 99% |
| CN(C)CCCN1C(=O)CSC1c1ccccc1 (stereo not drawn) | 100% |
| COC(=O)Cn1c(=O)c2c(nc3n2CC(C)CN3c2ccc(C)c(C)c2)n(C)c1=O (stereo not drawn) | 90.5% |
| CCCSC1=C(C#N)C(c2cc(OC)ccc2OC)CC(=O)N1 (stereo not drawn) | 93% |
| O=C(Nc1ccc(CN2CCOCC2)cc1)c1cc2ccccn2n1 | 100% |
| CCN(CC)CCn1c(=N)n(CCO)c2ccccc21 | 94.5% |
| CCN(CCCNS(=O)(=O)c1ccc2c(c1)oc(=O)n2C)c1cccc(C)c1 | 88% |
| COc1ccc(OC)c(C2=NOC(C(=O)Nc3c(C)n(C)n(-c4ccccc4)c3=O)C2)c1 (stereo not drawn) | 88.5% |
| O=C(Cn1cc2c(n1)CCCCC2)N1CCc2ccccc2C1 | 116% |
| Cn1c(=O)c2c(nc(SCCCC#N)n2Cc2c(F)cccc2Cl)n(C)c1=O | 102% |
| CCN1CCN(Cc2ccc(NC(=O)Nc3ccccc3)cc2)CC1 | 82% |
